Among all 300,000 compounds or so, about 990 (0.33%) were called active. The full list was thinned out, with actives kept by preference. A number with no mark means an inactive call.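 Rule for the calls: active = inhibition above the screen mean inhibition plus 3 SD, computed separately per campaign (cut at about 18% in these data); inactive = the rest.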

From PubChem BioAssay AID1947 (The Scripps Research Institute Molecular Screening Center, 2009) come the findings set out here.

This assay deals with Fam108B (ABHD17B) serine hydrolase [Mus musculus]. Nature of the assay: inhibition of Fam108B (ABHD17B) hydrolase – biochemical, fluorescence polarization, counter-screen for RBBP9 inhibitor project, primary screen (AID 1947).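 Note: inhibitors lower polarization as less probe binds the enzyme.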 The settings on record: recombinant Fam108B, FP-Rh probe fluorescence polarization; at 9.51 µM; stronger effect = higher value.
With `COC(C[C@@H](O)C[C@H](O)[C@H](C)OCc1ccccc1)OC`, the inhibition was 4.92%.

Regarding `Fc1cccc(Cl)c1CSc1ccc(-c2ccco2)nn1`, the inhibition is -2.56%. Consider `Cn1cnnc1Sc1ccc(S(C)(=O)=O)cc1[N+](=O)[O-]`, for which the inhibition was 0.49%. Regarding `S=C(Nc1ccc2c(c1)OCO2)N1CCCC1`, the inhibition was -2.94%. The result for `COC(=O)CN1C(=O)[C@H]2[C@@H](C3CC3)N3C(=O)CN(Cc4ccc(-c5ccccc5)cc4)C(=O)[C@@]3(Cc3ccccc3)[C@H]2C1=O` reads 0.43%. As for `Cc1nn(-c2ccccc2)c2c1C(c1ccc(F)cc1)C(C#N)=C(N)O2` (centres undefined), the inhibition is 4.31%. Regarding `N=C1C(=O)OCC1c1ccccc1NC(=O)CN1CCCCC1` (centres undefined), the inhibition is -3.29%. For the molecule `COc1ccccc1CN1CCNC(=O)C1CC(=O)N(C)CC1CCOCC1` (centres undefined), the inhibition is 1.34%.

Take `COc1cccc(C2Nc3cccc4cccc(c34)N2)c1`: the inhibition was 23% (active). Next, `O=C(C/C(=N\NC(=O)c1ccccc1Br)C(F)(F)F)c1cccs1`: 1.64%; `Cc1cc(C)cc(OCC(=O)NC(C)c2ccccc2)c1` (centres undefined): -2.91%; `COc1ccc(-c2csc(-c3cccs3)n2)cc1OC`: 3.25%. On to `O=C(COC(=O)c1cc(=O)[nH]c2ccccc12)Nc1nc(-c2cccc(Br)c2)cs1`, for which the inhibition is -30.4%.

For the molecule `COC(=O)c1cc(-c2cccs2)nc2ccccc12`, the inhibition is -5.99%. Turning to `COC(=O)CN1C(=O)[C@H]2[C@@H](/C=C/c3ccccc3)N3C(=O)CN(CC4CC4)C(=O)[C@@]3(Cc3ccccc3)[C@H]2C1=O`, the inhibition was -4.39%. As for `COC/C=C/C1=CC2=CC(=O)C(C)(OC(=O)CCC(=O)OC)C(=O)C2=CO1` (centres undefined), the inhibition was 8.02%. On to `CC(C)c1ccc2oc(=O)cc(CN3CCN(Cc4ccccc4)CC3)c2c1`, for which the inhibition is 0.92%. For `CC1=NN(C(N)=S)C(=O)C1N=Nc1cc(Cl)ccc1Cl` (centres undefined), the inhibition was 1.09%.

With `COc1ccc(N2CC(C(=O)NCCN3C(=O)S/C(=C\c4cccnc4)C3=O)CC2=O)c(OC)c1` (centres undefined), the inhibition is 65.4% (active). For the molecule `Cc1ccccc1NC(=O)c1cc(S(=O)(=O)Nc2cccc(C(=O)O)c2)ccc1Cl`, the inhibition is -0.84%. Turning to `COc1cc(OC)cc(C(=O)NCCSCc2ccc(Cl)cc2)c1`, the inhibition was -2.49%. As to `Cc1ccc(NS(=O)(=O)c2ccc(N/N=C/c3ccccc3OCC(=O)O)c([N+](=O)[O-])c2)c(C)c1`, the inhibition is 26.5% (active). `CCN(CC(=O)Nc1ccc2c(c1)OCO2)S(=O)(=O)c1ccccc1`: the inhibition is 3.09%. For `c1ccc2c(-c3nn4nnnc4c4ccccc34)cccc2c1`, the inhibition was 3.27%.

For `Brc1ccccc1C1Nc2cccc3cccc(c23)N1`, the inhibition was 11.3%. Regarding `COc1ccc(NC(=O)CCCN2C(=O)C(c3ccccc3)Oc3cccnc32)cc1` (centres undefined), the inhibition was -1.86%. Regarding `Cc1nc2ccccc2nc1N/N=C/c1ccc(O)cc1O`, the inhibition is 5.03%. As for `CCC/C(C)=N\Nc1nc2c(c(=O)n(C)c(=O)n2C)n1C`, the inhibition is 0.84%. As for `Cc1nc2scc(-c3cccs3)c2c(=O)n1N`, the inhibition is 7.81%. Turning to `COc1ccc(OC)c(/C=C/C(=O)OCC(=O)Nc2ccc3c(c2)OCCO3)c1`, the inhibition is -4.2%. `CCC1(c2ccccc2)NC(=O)N(CC(=O)c2ccc3c(c2)OCO3)C1=O` (centres undefined): the inhibition is 1.48%.

Take `Cc1nc([N+](=O)[O-])c(NCCCO)n1Cc1ccccc1`: the inhibition was 1.87%.

For `O=C(CN1CCN(c2ccc(O)cc2)CC1)Nc1cc(S(=O)(=O)N2CCOCC2)ccc1Cl`, the inhibition is 1.19%. The result for `Cn1c(=O)c2c(ncn2CC(COCc2ccccc2Cl)OCc2ccccc2Cl)n(C)c1=O` (centres undefined) reads 2.8%; that for `O=C(CCCn1c(SCC(=O)c2ccccc2)nc2ccccc2c1=O)NCC1CCCO1` (centres undefined), -0.5%. The result for `CCC(=O)c1ccc(OCC(=O)OCC(=O)NC2CCCCCC2)cc1` reads 2.33%; that for `O=C(CCn1c(SCC(=O)c2ccccc2)nc2ccccc2c1=O)NCc1ccc(F)cc1`, 27.5% (active). The result for `COc1ccc(NC(=S)SC)cc1OC` reads 2.25%; that for `COc1ccc(C(=O)CC(=O)C(=O)Nc2cc([N+](=O)[O-])ccc2OC)cc1`, 2.15%. For the molecule `CCOc1ccc(S(=O)(=O)Nc2nccs2)cc1`, the inhibition was 2.3%. For the molecule `Cc1ccc(CN(C)Cc2cc(=O)oc3cc(C)c(Cl)cc23)cc1`, the inhibition is 9.93%. `N#CCC(=O)N/N=C/c1cn(Cc2ccc3ccccc3c2)c2ccccc12`: the inhibition was -6.56%. Take `O=C(CCC(=O)n1ncc2ccccc21)NCc1ccccc1Cl`: the inhibition is 0.79%. Take `COc1ccccc1NS(=O)(=O)c1ccc(C)c(C(=O)NCC(c2ccco2)N(C)C)c1` (centres undefined): the inhibition is -0.42%. Next, `CC(O)c1ccc(OCCN(C)c2ccccn2)cc1` (centres undefined): 8.79%; `CCOC(=O)c1c(CC(C)C)csc1/N=C/C1=C(O)CCCC1=O`: -3.29%; `Cc1cccc2cc3c(N)c(C(=O)N4CCCc5ccccc54)sc3nc12`: 18.9% (active).

As for `CCc1ccccc1N1CN(Cc2ccco2)CNC1=S`, the inhibition is -2.75%. For the molecule `O=C(NNC(=O)c1cnccc1C(F)(F)F)c1ccc(Cl)cc1`, the inhibition was -3.08%. As for `Cc1ccc(-c2nc3c(cnn3-c3ccccc3)c(=O)o2)cc1`, the inhibition was 22.6% (active). Next, `Cc1cc(C)cc(C(=O)NC2C(=O)N3C(C(=O)O)=C(CSc4nnc(C)s4)CSC23)c1` (centres undefined): 0.52%; `COc1ccccc1C1C(C#N)=C(N)Oc2c1c(-c1ccccc1)nn2-c1ccccc1` (centres undefined): 24.5% (active). As for `CO/N=C/c1ccc(N2CCN(C(=O)c3cccc(Cl)c3)CC2)c([N+](=O)[O-])c1`, the inhibition was 4.08%. Turning to `CC(C)C(=O)N1CCC2(CC1)Oc1ccc(F)cc1C(=O)C21CC(c2ccccc2)=NO1` (centres undefined), the inhibition is 1.14%.

Take `O=C(NNc1c2ccccc2nc2ccccc12)c1cc2ccccc2cc1O`: the inhibition was 71.8% (active).

Consider `COc1ccc(C(=O)Nc2c(N)nc(SCC(=O)Nc3ccc(C(C)=O)cc3)[nH]c2=O)cc1`, for which the inhibition is 2.83%. As to `O=C(NC1CC1)c1cccc(Br)c1`, the inhibition was -0.72%.

In the case of `CC(=O)Nc1ccc(NC(=O)CC2CCCC2)cc1`, the inhibition is 3.46%.

Turning to `O=C(N/N=C/c1cccnc1)c1cc2ccccc2cc1O`, the inhibition was 3.37%. Consider `COc1ccc(CC(=O)Nc2nc(-c3ccc(F)c(F)c3)cs2)cc1OC`, for which the inhibition was -7.43%. On to `COc1ccc(/C=C/C(=O)OCC(=O)Nc2cccc(Oc3ccccc3)c2)c(OC)c1`, for which the inhibition was 21.4% (active). Take `c1ccc(C2=Nc3cccc4cccc(c34)N2)cc1`: the inhibition is 31.5% (active). `CC(=O)Nc1cccc(-c2csc(Nc3cccc(C)n3)n2)c1`: the inhibition was 5.89%. Consider `Fc1ccc(/C=N/Nc2nc(-c3cccnc3)nc3ccccc23)cc1`, for which the inhibition is -5.98%. Consider `C/C(=N\Nc1cccc(C(=O)O)c1)c1ccc2c(c1)Nc1ccccc1S2`, for which the inhibition is 20% (active).

On to `Oc1ccc(/C=N/Nc2nc(-c3ccccc3F)nc3ccccc23)c(O)c1`, for which the inhibition was 41% (active). Next, `C=C1C2C[C@H](O)C(C)(C)[C@@]2(O)[C@H](O)C[C@]23C[C@@](C)(O)[C@H](CC[C@H]12)[C@H]3O` (some centres undefined): -4.05%; `COC(=O)c1cc(N2CCNCC2)nc2ccccc12`: 1.69%. Next, `CC(C)(C)c1ccc(/C=C2\SC(=O)N=C2N)cc1`: -2.33%; `CC1(C)C2CCC1(C)C(OC(=O)c1ccc(O)cc1)C2` (centres undefined): -4.06%; `COc1ccc(-c2nc(CS(=O)CC(=O)NCc3ccccn3)c(C)o2)cc1` (centres undefined): 22.4% (active). With `O=C(NCCN1C(=O)S/C(=C\c2cccnc2)C1=O)c1cccc(OC(F)F)c1`, the inhibition was 2.13%. The result for `Cc1noc(C)c1S(=O)(=O)N(C)Cc1ccccc1` reads -2.49%. For the molecule `Cc1cc(C)cc(NC(=O)NCc2ccccn2)c1`, the inhibition is -2.47%. `COc1ccc(-c2csc3nc(-c4ccccc4F)oc(=O)c23)cc1OC`: the inhibition is 21.9% (active).

Turning to `CCN(CC(=O)NCc1ccc(Cl)cc1)C(=O)CSc1ccccc1`, the inhibition is 1.51%. Turning to `COc1ccc(CNC(=O)CN(C(=O)c2csnn2)c2cnc3ccccc3c2)cc1`, the inhibition is 2.77%. As for `Cc1cccc(-c2nc(Nc3ccc(O)cc3)c3ccccc3n2)c1`, the inhibition is 29.1% (active). Turning to `CC1CC(C)CN(S(=O)(=O)c2cccc(C(=O)N3C(=O)c4cccc(N)c4C3=O)c2)C1` (centres undefined), the inhibition was -1.13%. As for `Cc1cccc(N=Nc2c(C)[nH]n(-c3ccccc3)c2=O)c1`, the inhibition is 4.19%. `Cc1cc(C)cc(C(=O)N(CCc2ccccc2)C2=CC3CCC(C2)N3C)c1` (centres undefined): the inhibition was -0.23%. As to `O=c1[nH]c(SCc2ccccc2)nnc1-c1ccccc1`, the inhibition is -0.14%.

On to `CC(=O)Nc1ccc(S(=O)(=O)Nc2nc(-c3ccc(C(C)(C)C)cc3)cs2)cc1`, for which the inhibition is 5.38%. Take `COc1ccc(-c2nc(CS(=O)CC(=O)NCc3ccccc3)c(C)o2)cc1OC` (centres undefined): the inhibition was 0.72%. Consider `Cc1ccccc1OCCOc1ccc([N+](=O)[O-])cc1/C=N/n1cnnc1`, for which the inhibition was -2.64%. As to `COc1ccc(N2CCN(S(=O)(=O)c3cc4c5c(c3)C(C)C(=O)N5CCC4)CC2)cc1` (centres undefined), the inhibition is 2.45%. The result for `O=C(Nc1ccc(-c2csc(Nc3cccc(C(F)(F)F)c3)n2)cc1)c1cccc(C(F)(F)F)c1` reads 37.3% (active); that for `CN(C)c1ccc(NC(=O)CN2C3CCCC2CC(NC(=O)c2ccccc2)C3)cc1` (centres undefined), -3.02%.

With `CS(=O)(=O)N1CCCC(C(=O)Nc2ccccc2C(F)(F)F)C1` (centres undefined), the inhibition is -3.11%.
